High-throughput results deposited in PubChem by National Center for Advancing Translational Sciences (NCATS).
ELG1 genotoxic: induces genotoxicity in HEK293T cells with luciferase-tagged ELG1; HEK293T ELG1-luciferase reporter, luminescence, 16 h; Potency, µM (titrated, usually from 46 µM), for inactives: top-dose activity change, positive = activation, usual class: activators; 330,000 compounds, 1.3% hits; further: % of control where 0% means no effect; nearly all actives have a fitted effect of over 60% in size
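16 hr compound incubation (37 °C, 5% CO2) of HEK293T cells carrying luciferase-tagged ELG1; luciferase then measured by ONE-Glo luminescence after 30 min at RT.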
FLuc counter: firefly luciferase modulation, counter-screen for miR-21 project. purified FLuc, Km substrates, luminescence inhibition. Potency, µM (highest dose often 57.5 µM), for inactives: at the highest dose activity change, negative = inhibition, hits mostly inhibitors. AID 588342. 360,000 compounds, 6.9% hits. P08659;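 further: plate controls were vehicle for no effect and reference inhibitor for full effect; nearly all actives have a fitted effect of over 55% in size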
Target sequence (P08659 whole entry, looked up): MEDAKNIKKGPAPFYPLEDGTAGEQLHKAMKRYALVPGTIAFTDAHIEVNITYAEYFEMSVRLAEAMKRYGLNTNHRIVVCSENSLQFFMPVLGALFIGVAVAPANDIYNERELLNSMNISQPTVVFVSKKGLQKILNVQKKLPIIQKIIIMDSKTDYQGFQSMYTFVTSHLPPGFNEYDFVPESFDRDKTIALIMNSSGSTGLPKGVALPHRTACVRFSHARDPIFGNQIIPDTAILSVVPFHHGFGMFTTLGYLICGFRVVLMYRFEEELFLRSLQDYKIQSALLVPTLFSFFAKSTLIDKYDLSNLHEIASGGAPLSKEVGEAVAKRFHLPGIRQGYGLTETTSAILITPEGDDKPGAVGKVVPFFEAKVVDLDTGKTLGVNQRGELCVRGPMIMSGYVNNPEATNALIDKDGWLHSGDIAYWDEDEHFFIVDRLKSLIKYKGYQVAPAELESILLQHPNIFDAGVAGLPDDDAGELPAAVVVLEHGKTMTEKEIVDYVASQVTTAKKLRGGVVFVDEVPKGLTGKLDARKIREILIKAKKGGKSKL
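Purified P. pyralis luciferase, 10 nM final, with Km-level 10 uM D-luciferin and 10 uM ATP in 50 mM Tris acetate pH 7.5, 10 mM Mg acetate, 0.01% Tween-20, 0.05% BSA; 6-point qHTS titration about 60 µM downward; luminescence read.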
NPC1 promoter act: NPC1 promoter activation. Huh7 NPC1 promoter luciferase reporter, 24 h. Potency, µM (top dose mostly 9.22 µM), for inactives: at the highest dose activation, actives largely listed as activators. 320,000 compounds, 2.4% hits. AID 485313; further: % of control where 0% means no effect; nearly all actives have a fitted effect of over 60% in size
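Compounds in DMSO were transferred onto Huh7 NPC1-luciferase reporter cells pre-incubated 2 h; after 24 h at 37 °C, Amplite reagent was dispensed and luminescence recorded 10 min later.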
Rab9 promoter act: activates the Rab9 promoter; Huh7 Rab9 promoter-luciferase reporter, luminescence, 24 h; 320,000 compounds, 2.8% hits; AID 485297; Potency, µM (doses to about 9.22 µM), inactives show top-dose activation, negative = inhibition, most hits filed as activators; further: % of control where 0% means no effect; nearly all actives have a fitted effect of over 60% in size
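Huh7 cells stably carrying a Rab9 promoter-luciferase reporter, 1500 cells per well in OP-MEM I with 10% FBS, treated with compound 24 hours at 37C. Luciferase activity read by luminescence after 10 minutes with Amplite reagent.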
SMN2 splice up: enhancers of SMN2 splice variant expression | HEK293 SMN2-luciferase splicing reporter, luminescence, 30-36 h | Potency, µM (highest dose often 46.1 µM), inactives show top-dose activity change, positive = activation, actives largely listed as activators | 210,000 compounds, 2.8% hits; further: % of control where 0% means no effect; nearly all actives have a fitted effect of over 55% in size
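qHTS luciferase splicing reporter: luminescence rises when SMN2 exon 7 is included in transfected HEK293 cells. Compound exposure lasted 30-36 h at 37C, with 4.5 mM final sodium butyrate as control, followed by a ONE-Glo read.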
ELG1 DNA repair: inhibitors of ELG1-dependent DNA repair in HEK293T cells; 330,000 compounds, 2.3% hits; Potency, µM (highest dose often 46.1 µM), inactives show top-dose activity change, negative = inhibition, actives largely listed as inhibitors; HEK293T ELG1-luciferase reporter, luminescence, 16 h; DNA damage induced by 5-fluorouridine; further: on the % scale 0 is the no-effect control and ±100 the full control effect; nearly all actives have a fitted effect of over 55% in size
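HEK293T cells expressing luciferase-tagged ELG1 (2,000/well) received 5-Fluorouridine plus compound or DMSO for 16 hr at 37 °C. Luciferase was read by ONE-Glo luminescence after 30 min at room temperature.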
* hit, by the source's call. In the library only some 9.2% were active in any assay of this set; here they are far more common. The call rests on the fitted dose curve; in most records, active means well fitted curve in the direction sought with a large enough effect; inconclusive means small, poorly fitted or top-dose-only effect, or another doubt; inactive means no such curve, though single readings can be large; an effect the other way counts as inactive or inconclusive. Potency means the concentration at half of the fitted maximal effect.

`CC(C)n1cc(CN2CCCC(CNS(=O)(=O)c3cccc4cccnc34)C2)cn1` (stereo not given) gave ELG1 genotoxic -0.1%, FLuc counter -1.3%, NPC1 promoter act 0.1%, Rab9 promoter act 0.6% and ELG1 DNA repair 18.8%.
Screening CCOc1ccc(/C=C/C(=O)OC(C)C(=O)NC2CCCCC2C)cc1OC (stereo not given) returned ELG1 genotoxic -0.1%, FLuc counter 1.2%, NPC1 promoter act -8.5%, Rab9 promoter act 0.6% and ELG1 DNA repair -2.0%.
`Cc1ccc(NCc2nc3ccccc3n2C)c(C)c1` gave ELG1 genotoxic 1.03µM*, FLuc counter 0.338µM*, NPC1 promoter act 0.631µM*, Rab9 promoter act 0.708µM* and ELG1 DNA repair inconclusive.
COc1ccccc1/C=N/NC(=O)c1cccc(OC(F)(F)C(F)F)c1 was read as ELG1 genotoxic 1.5%, FLuc counter 12µM*, NPC1 promoter act -0.6%, Rab9 promoter act -2.0%, SMN2 splice up 19.3% and ELG1 DNA repair 0.0%.
`CCc1ccc(-n2nc3cc(C)c(N)cc3n2)cc1` gave ELG1 genotoxic 0.411µM*, FLuc counter 0.19µM*, NPC1 promoter act 0.316µM*, Rab9 promoter act 0.126µM* and ELG1 DNA repair inconclusive.
Nc1cc(=O)nc(SCC(=O)Nc2ccc(F)cc2)n1-c1cccc(Cl)c1 was read as FLuc counter 1.6% and SMN2 splice up 5.3%.
For CC(C)c1ccc(NC(=O)Nc2csc3c2CCCC3)cc1 the results were FLuc counter 4.78µM* and SMN2 splice up -30.0%.
For COc1ccc(NC(=O)c2ccccc2SC)c(OC)c1 the results were ELG1 genotoxic 2.1%, FLuc counter -13.3%, NPC1 promoter act -6.4%, Rab9 promoter act -5.7%, SMN2 splice up -1.2% and ELG1 DNA repair 14.9%.
Screening Cc1ccc(C(=O)CCC2CCCC2=O)cc1 (stereo not given) returned ELG1 genotoxic inconclusive, FLuc counter 12µM*, NPC1 promoter act 3.98µM*, Rab9 promoter act inconclusive, SMN2 splice up inconclusive and ELG1 DNA repair inconclusive.
Screening c1ccc(-c2noc(-c3cccnc3)n2)nc1 returned ELG1 genotoxic 5.17µM*, FLuc counter 13.5µM*, NPC1 promoter act 2.82µM*, Rab9 promoter act 2µM*, SMN2 splice up 11.2µM* and ELG1 DNA repair inconclusive.
For NC(=O)[C@H]1CC2(CC(c3cccc(NC(=O)COc4ccc(Cl)cc4)c3)=NO2)CN1C(=O)Cc1ccc([N+](=O)[O-])cc1 (stereo not given in full) the results were ELG1 genotoxic -13.5%, FLuc counter 9.53µM*, NPC1 promoter act -35.0%, Rab9 promoter act -33.8% and ELG1 DNA repair 2.06µM*.
Screening c1csc(-c2ccc3ccccc3n2)c1 returned ELG1 genotoxic inconclusive, FLuc counter 7.57µM*, NPC1 promoter act inconclusive, Rab9 promoter act inconclusive, SMN2 splice up 20.8% and ELG1 DNA repair inconclusive.
Screening O=C(Nc1nccs1)c1ccc(-c2ccc(F)c(Cl)c2)o1 returned ELG1 genotoxic -1.3%, FLuc counter 6.01µM*, NPC1 promoter act inconclusive, Rab9 promoter act inconclusive and ELG1 DNA repair inconclusive.
Screening O=C1/C(=C\c2ccc(O)cc2)SC(=S)N1Cc1ccccc1 returned ELG1 genotoxic 0.6%, FLuc counter -19.0%, NPC1 promoter act 0.4%, Rab9 promoter act -2.0% and ELG1 DNA repair 3.1%.
Screening CCOc1ccc(N(CC)C(=O)c2cc3c(s2)-c2ccc(Cl)cc2SC3)cc1 returned FLuc counter 4.5% and SMN2 splice up inconclusive.
O=C(OCc1cc(=O)n2ccsc2n1)c1ccc(O)cc1O was read as ELG1 genotoxic inconclusive, FLuc counter inconclusive, NPC1 promoter act inconclusive, Rab9 promoter act 23.0% and ELG1 DNA repair inconclusive.
COc1ccc(C(=O)Nc2cc3c(cc2C(=O)c2ccccc2Cl)OCCO3)cc1 was read as FLuc counter -11.3% and SMN2 splice up 2.5%.
COc1ccc(C(=O)Nc2cc3c(cc2Cl)OCCCO3)cc1 was read as ELG1 genotoxic inconclusive, FLuc counter 9.53µM*, NPC1 promoter act 2µM*, Rab9 promoter act 3.55µM*, SMN2 splice up inconclusive and ELG1 DNA repair inconclusive.
Screening COc1ccc(/C=C/C(=O)N(C)C2CCCCC2)cc1Br returned ELG1 genotoxic inconclusive, FLuc counter 23.9µM*, NPC1 promoter act 15.7%, Rab9 promoter act 22.5%, SMN2 splice up inconclusive and ELG1 DNA repair inconclusive.
Screening CC(=O)Nc1cccc(/C(C)=N/NC(=S)NC(C)C)c1 returned ELG1 genotoxic 3.8%, FLuc counter 23.9µM*, NPC1 promoter act 15.5%, Rab9 promoter act 29.0%, SMN2 splice up 23.6% and ELG1 DNA repair inconclusive.
O=C1CCSC2(C(=O)N(Cc3ccc(F)cc3)c3ccccc32)N1c1ccc(Cl)cc1 (stereo not given) was read as FLuc counter -14.6%.
Screening O=C(Cc1ccc([N+](=O)[O-])cc1)NCc1ccccc1Cl returned ELG1 genotoxic 1.0%, FLuc counter -12.1%, NPC1 promoter act 0.6%, Rab9 promoter act -1.1%, SMN2 splice up 5.6% and ELG1 DNA repair 13.7%.
`CCOC(=O)c1c(OCC)[nH]c2c1cc(O)c1ccccc12` gave ELG1 genotoxic -15.8%, FLuc counter inconclusive, NPC1 promoter act 10.2%, Rab9 promoter act -0.8%, SMN2 splice up -8.6% and ELG1 DNA repair 20.6µM*.
`CCCC1Oc2ccccc2C(=O)N(CC(=O)c2ccc3c(c2)OCCO3)C1=O` (stereo not given) gave ELG1 genotoxic inconclusive, FLuc counter 6.01µM*, NPC1 promoter act 30.2%, Rab9 promoter act inconclusive and ELG1 DNA repair inconclusive.
For O=C(c1ccc(S(=O)(=O)Nc2ccccc2F)cc1)N1CCN(c2ccccn2)CC1 the results were ELG1 genotoxic -2.5% and ELG1 DNA repair -19.9%.
Screening COc1ccc(S(=O)(=O)c2nnn(-c3ccccc3F)c2C)cc1 returned FLuc counter -8.7% and SMN2 splice up -13.7%.
Screening CCc1c(C2(O)CCCCC2)[nH]c2cnccc12 returned ELG1 genotoxic -2.7%, FLuc counter -8.9%, NPC1 promoter act -2.2%, Rab9 promoter act -8.2% and ELG1 DNA repair 5.0%.
`CO/N=C/CC(=O)c1ccc(-c2ccccc2)cc1` gave ELG1 genotoxic 10.9%, FLuc counter inconclusive, NPC1 promoter act -4.2%, Rab9 promoter act 12.4%, SMN2 splice up 12.1% and ELG1 DNA repair inconclusive.
Cc1cccc(NC(=O)c2ccc(Cl)nc2)n1 was read as ELG1 genotoxic 18.3%, FLuc counter -7.7%, NPC1 promoter act 10.3%, Rab9 promoter act 11.9% and ELG1 DNA repair inconclusive.
COc1ccc(-c2cc(=O)c3c(O)c(OC)c(O)cc3o2)cc1 was read as ELG1 genotoxic 1.83µM*, FLuc counter 0.269µM*, NPC1 promoter act 3.16µM*, Rab9 promoter act 3.55µM* and ELG1 DNA repair inconclusive.
